BJeLR viability = MLPCN primary cell-based screen for lethality selective to Ras in HRASV12 cells; inhibition, % (concentration not given with the values); BJeLR (HRASV12) viability, CellTiter-Glo ATP luminescence, 48 h; hit rate 0.17% among 300,000; in the data active = inhibition above about 50%
Sa ugtP lethal = growth inhibition of ugtP-null S. aureus, primary screen, RN4220 ugtP deletion, OD600 | growth inhibition, % (concentration not given with the values) | 16 h | hit rate 0.54% among 330,000; in the data active = growth inhibition above about 68%;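 also: plate controls were untreated wells for no effect and antibiotic for full effect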
Sa RN4220 lethal = growth inhibition of S. aureus RN4220, primary screen, OD600; inhibition, % (test concentration not listed); 16 h; AID 1259311, 2017; hit rate 0.33% among 330,000; in the data active = inhibition above about 85%;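 also: plate controls were untreated cells for no effect and reference antibiotic for full effect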
Active calls of the source: *; nt = no result shown. This is a sample that favours compounds with a hit; in the whole collection about 0.65% have one here.

SMILES | BJeLR viability | Sa ugtP lethal | Sa RN4220 lethal
Cc1c(NC(=O)NC2CCCCC2)cccc1[N+](=O)[O-] | -6 | 4 | 6
O=C(Nc1nnc(C2=COCCO2)o1)c1cccc(C(F)(F)F)c1 | 16 | 82 | 95*
CCn1cc(C(=O)O)c(=O)c2cc(F)c(N3CCN(C(=S)NC(=O)c4c(OC)cccc4OC)CC3)cc21 | 0 | 100* | 98*
Cc1oc(-c2cc(F)ccc2F)nc1CN1CCN(c2cnccn2)CC1 | 5 | 5 | 3
CSc1ccc(S(=O)(=O)Nc2c(C)cccc2C)cc1 | -3 | -15 | 33
Cn1ncc2c(ON=C(N)c3ccc(C(F)(F)F)cc3)ncnc21 | nt | 1 | 2
CN(C)C1C(=O)C(C(N)=O)=C(O)[C@@]2(O)C(=O)C3=C(O)c4c(O)cccc4[C@@](C)(O)C3C(O)C12 (stereo not given in full) | nt | 99* | 100*
Cc1c(CN(C)C)c2c(n1C)C(=O)c1ccc(Br)cc1-2 | -8 | 0 | 5
Cc1ccc(NC(=S)NN=Cc2c(Cl)cccc2Cl)c(C)c1 | nt | 39 | -10
O=C(CCCOc1ccc(Cl)cc1Cl)Nc1ccncc1 | 20 | -7 | 0
O=C(CSc1nc2ccccc2[nH]1)NN=C/C=C/c1ccccc1[N+](=O)[O-] | nt | 97* | 98*
COc1ccc(NC(=O)C(=O)NCC2CCCN2S(=O)(=O)c2ccc(C)cc2)cc1 (stereo not given) | 51* | 1 | 3
CC(C)[C@]12O[C@H]1[C@@H]1O[C@]13[C@]1(O[C@H]1C[C@H]1C4=C(CC[C@@]13C)C(=O)OC4)[C@@H]2O | 68* | nt | nt
O=c1c(-c2nnc(SCc3ccc(Cl)c(Cl)c3)o2)cccn1Cc1ccccc1 | 8 | 86* | -16
COc1cccc(C(=O)Nc2nnc(-c3ccc(Cl)cc3)o2)c1 | 7 | 100* | 99*
Clc1cccc(-c2nnc(-c3ccccc3)o2)c1 | 17 | -5 | 11
O=C(Nc1nnc(-c2ccco2)o1)c1ccc(Cl)cc1 | 7 | 23 | 1
CCCc1ccc(Oc2cn[nH]c2-c2ccc(O)cc2O)cc1 | nt | 90* | 67
CCCCC(=O)NC(c1ccc(N(CC)CC)cc1)c1ccc2cccnc2c1O (stereo not given) | 48 | nt | nt
COC(=O)c1ccc(NC(=O)CCCCCn2nnc3ccccc3c2=O)cc1 | 0 | 3 | -1
CCc1ccc(S(=O)(=O)n2c(C)nc3ccccc32)cc1 | -2 | 3 | 0
CCCc1nnc(NC(=O)c2c(O)c3cccc4c3n(c2=O)CC4)s1 | -3 | 100* | 101*
Nc1nnc(-c2ccc([N+](=O)[O-])o2)s1 | nt | 92* | 98*
Cc1cccc(C)c1OCC(=O)Nn1c(COc2ccccc2)nc2ccccc2c1=O | -5 | -11 | 14
NC1=NC[C@H](Cc2ccccc2)N1CCCCC1CCCCC1 | 15 | 11 | 6
SMILES | BJeLR viability | Sa ugtP lethal | Sa RN4220 lethal
CC(C)(C)c1ccc(-n2nc(C#N)c(Cl)cc2=O)cc1 | 56* | 84 | 56
Cc1cc(C)c(C#N)c(SCc2cn3ccccc3n2)n1 | 2 | 0 | 11
O=C(c1ccccc1)c1ccc2ccccc2c1 | nt | 18 | 7
CC1CC(CCN)(c2ccccc2)C(C)CN1C (stereo not given) | 0 | 4 | 3
COc1ccc(C=CC(=O)c2ccc([N+](=O)[O-])o2)cc1 | nt | 93* | 18
CCCCC1CCC(c2ccc(C(N)=O)cc2)CC1 (stereo not given) | 3 | 20 | 1
O=c1c2ccccc2nc(/C=C/c2ccccc2O)n1-c1ccccc1O | -4 | nt | nt
Cc1ccccc1Nc1nc(N)nc(CN2C(=O)NC3(CCCCC3C)C2=O)n1 (stereo not given) | 4 | -1 | 7
O=S(=O)(c1ccccc1)N1CCN(c2cccc(Cl)c2)CC1 | 5 | 38 | 10
CN(CC=CC#CC(C)(C)C)Cc1cccc2ccccc12 | nt | 89* | -6
Cc1ccc(Cl)c(OC(=O)c2ccc(N3CCOCC3)c([N+](=O)[O-])c2)c1 | 6 | -9 | 4
CCOC(=O)c1sc(NC(=O)c2cccnc2)c(C#N)c1C | 10 | 85* | 74
O=C(N[C@H](CO)[C@H](O)c1ccc([N+](=O)[O-])cc1)C(Cl)Cl | -10 | 98* | 98*
O=S(=O)(c1cccs1)N1CCC(Cc2ccccc2)CC1 | 3 | 44 | 5
Cc1ccc2nc(NC(=O)C3CCN(S(=O)(=O)c4cccnc4)CC3)sc2c1 | -2 | 11 | -2
Cc1[nH]nc(-c2ccc(O)cc2O)c1Oc1ccccc1 | 4 | -19 | 7
CCCCN(CC)CCNC(=O)C1c2cc(OC)c(OC)cc2C(=O)N2CCc3ccccc3C12 (stereo not given) | 10 | 4 | 3
CCCc1ccc(-c2ccc(-c3noc(-c4ccncc4)n3)cc2)nc1 | -1 | 14 | -6
C=CCNC(=O)c1onc(CSc2ccc(Cl)cc2)c1C(=O)NCC=C | -2 | 4 | 7
O=C(Nc1ccc([N+](=O)[O-])cc1)Nc1nc(-c2ccc(Cl)s2)cs1 | 40 | 97* | 97*
Cc1c(OCC(=O)NCCCN2CCOCC2)ccc2c3c(c(=O)oc12)CCCC3 | 4 | 1 | -1
O=C(Nc1ccc(F)c(Cl)c1)N1CCCC1 | 4 | 9 | 2
CN(C)c1ccc(C(=O)Nc2nnc(-c3ccc(Cl)cc3)o2)cc1 | 7 | 1 | 11
CCC1N=C(SC)NC(C)=C1C(=O)c1ccccc1 (stereo not given) | nt | 20 | 9
CC(=O)c1ccc(NC(=S)NC(=O)/C=C/c2ccco2)cc1 | 2 | 33 | -3
SMILES | BJeLR viability | Sa ugtP lethal | Sa RN4220 lethal
CCNC(=S)NNC(=O)c1cc(-c2cccc(OC)c2)nc2ccccc12 | 10 | -4 | 6
COc1ccccc1N(CC(=O)NCC1CCCO1)C(=O)CNS(=O)(=O)c1ccccc1 (stereo not given) | 6 | -2 | 3
COc1ccc(-c2nsc3c(N4CCN(S(=O)(=O)c5ccccc5F)CC4)ncnc23)cc1 | 4 | 22 | 1
CCC(=O)c1ccc(N2CCN(C(=O)c3cc([N+](=O)[O-])ccc3N3CCN(C)CC3)CC2)c(F)c1 | -3 | -3 | 3
COc1ccc(/C=C/c2nc3ccccc3n2C)cc1 | 80* | 1 | 17
C=CCNC(=S)NNc1nc2c(c(=O)[nH]1)C1(CCCCC1)Cc1ccccc1-2 | -2 | 85* | -18
COc1ccc(C)cc1NS(=O)(=O)c1ccc(-c2cnc(C3CC3)o2)cc1 | 58* | -9 | 11
CC(C)N(C(=O)CC1ON(C)C(=O)N1c1ccc(Cl)cc1)C(C)C (stereo not given) | 7 | -10 | 0
O=C(CCCn1cnc2ccccc2c1=O)Nc1ccccc1F | 5 | 4 | 1
COc1cc(C=CC(=O)c2ccc([N+](=O)[O-])o2)ccc1O | nt | 99* | 68
Cc1ccccc1CN1CCN(CC(=O)NCc2ccco2)C1=O | -3 | -4 | 0
Cc1nc2c(=O)n(C)c(=O)nc-2n(C)n1 | 36 | 39 | 37
COc1ccc2[nH]c(=O)c(CN(CCO)S(=O)(=O)c3c(C)ccc4nsnc34)cc2c1 | -2 | 0 | 3
Nc1nc(SCC(=O)Nc2ccc(S(N)(=O)=O)cc2)n[nH]1 | -1 | 6 | -1
Cc1ccc(/C=C/C(=O)c2ccc([N+](=O)[O-])o2)cc1 | 11 | nt | nt
O=C(CSc1nnc(CNc2ccc(Cl)cc2)n1Cc1ccccc1)NCc1ccco1 | -2 | 12 | 2
O=[N+]([O-])c1cc(Br)c(O)c(C=NNc2nc3ccccc3s2)c1 | nt | 84* | 67
COc1ccccc1CNC(=O)CCCc1nnc2n(C)c(=O)c3sccc3n12 | 7 | 8 | 5
COc1ccc(CSCCNC(=S)Nc2ccccc2)cc1Cl | -7 | -2 | 16

High-throughput results: PubChem, several laboratories
